# Experimental data as given in ChEMBL document CHEMBL3433997, “St. Jude Leishmania screening dataset” (2016).
# Legend:
# Assay type in all cases: functional
# [1] = target: Solute carrier family 2, facilitated glucose transporter member 1 (Homo sapiens) (UniProt P11166); assay: ST_JUDE_LEISH: Cytotoxicity at 2uM final concentration against transgenic Leishmania Mexicana promastigotes LmGLUT1 that are glucose transport deficient and complemented with the human glucose transporter GLUT1. Activity is measured by DNA content using SYBR green in vitro
# [2] = target: Hexose transporter 1 (Plasmodium falciparum) (UniProt O97467); assay: ST_JUDE_LEISH: Cytotoxicity at 2uM final concentration against transgenic Leishmania Mexicana promastigotes LmPfHT that are glucose transport deficient and complemented with the Plasmodium falciparum hexose transporter. Activity is measured by DNA content using SYBR green in vitro
# [3] = target: Glucose transporter (Leishmania mexicana) (UniProt O61059); assay: ST_JUDE_LEISH: Cytotoxicity at 2uM final concentration against transgenic Leishmania Mexicana promastigotes LmGT2 that are glucose transport deficient and complemented with the L. Mexicana glucose transporter 2. Activity is measured by DNA content using SYBR green in vitro
# Solute carrier family 2, facilitated glucose transporter member 1 (Homo sapiens), sequence (P11166 whole entry): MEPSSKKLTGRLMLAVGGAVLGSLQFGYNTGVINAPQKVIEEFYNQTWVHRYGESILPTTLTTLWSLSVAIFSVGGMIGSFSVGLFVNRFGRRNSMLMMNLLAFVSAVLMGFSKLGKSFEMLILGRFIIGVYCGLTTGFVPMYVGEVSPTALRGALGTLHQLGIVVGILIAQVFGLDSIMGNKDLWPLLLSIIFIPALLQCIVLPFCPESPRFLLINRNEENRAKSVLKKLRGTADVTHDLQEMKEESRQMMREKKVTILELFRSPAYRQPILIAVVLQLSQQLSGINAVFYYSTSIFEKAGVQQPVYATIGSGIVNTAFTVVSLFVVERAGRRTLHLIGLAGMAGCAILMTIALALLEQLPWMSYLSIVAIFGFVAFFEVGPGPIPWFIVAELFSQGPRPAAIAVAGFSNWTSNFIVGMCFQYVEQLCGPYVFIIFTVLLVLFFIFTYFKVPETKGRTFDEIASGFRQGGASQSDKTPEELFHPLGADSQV
Compound,inhibition [1],inhibition [2],inhibition [3]
O=C(NC1CCN(CCC[C@]2(c3ccc(Cl)c(Cl)c3)CCCN(C(=O)c3ccccc3)C2)CC1)c1ccc(Cl)cc1,-0.59%,-1.27%,-2.33%
Cc1onc(-c2ccccc2)c1-c1nc(NC2CCCC(C)C2)no1 (stereo not given),2.36%,-1.49%,3.54%
COc1ccc(-n2cc(CNCCCn3ccnc3)c(-c3cccc(F)c3)n2)cc1,1.74%,2.48%,-5.03%
C=C[C@]1(C)C[C@@H](OC(=O)CNC[C@@H](O)CN2C[C@H](c3ccnc4ccc(OC)nc34)OC2=O)[C@@]2(C)[C@@H]3C(=O)CC[C@@]3(CC[C@@H]2C)[C@@H](C)[C@@H]1O,2.09%,1.68%,1.03%
COCCn1ccc2c3c(N)nc(N)nc3ccc21,0.38%,3.61%,2.26%
N#Cc1ccc2c(c1)CCN(CCC1CCC(Nc3ncnc4ccccc34)CC1)C2 (stereo not given),10.7%,3.96%,4.21%
CCNc1cc(C(=O)NC(Cc2ccccc2)C(O)CNC2CCSCC2)cc(N2CCCC2=O)c1 (stereo not given),3.69%,3.13%,4%
CNC(=O)COC(=O)c1c2c(nc3ccccc13)C(=Cc1ccc3c(c1)OCO3)CCC2,1.88%,-1.19%,0.04%
O=C(/C=C/c1ccc(Cl)c(Cl)c1)NCCCCCN1CCC(NC(=S)Nc2ccc(Cl)cc2Cl)CC1,8.85%,9.09%,7.71%
CN(CCCCN)Cc1ccc(-c2ccc(Cl)cc2)cc1,21.7%,19.1%,10.5%
CC(=O)c1ccc(N2CCN(C(=O)Nc3ccc(Cl)cc3)CC2)cc1,9.4%,7.37%,8.94%
COc1cccc(CNC(=O)c2cccc(-c3cccc(CN4CCC(N5CCCC5)CC4)c3)n2)c1,4.26%,4.42%,6.93%
Cc1nn(CC(C)C)c2sc(C(=O)Nc3nc(-c4ccccn4)cs3)cc12,3.49%,3.41%,2.33%
CCCCCCCN1CCC(CC(=O)Nc2ccnc3ccc(OC)cc23)C(CC)C1 (stereo not given),-2.12%,-1.03%,-0.31%
COc1cc(Br)c(NC(=O)Nc2ccc(C(F)(F)F)c(O[C@@H]3CCN(C)C3)c2)cc1OC,2.53%,2.26%,1.55%
COc1cc(NCCCNCc2cn(S(=O)(=O)c3ccccc3)c3ccccc23)nc2ccccc12,3.92%,4.04%,3.17%
O=C(Nc1ccccc1)Nc1cccc(-c2ccc(-c3nc4cc(C(F)(F)F)ccc4[nH]3)cc2)c1,4.43%,4.53%,5.45%
Cc1ccccc1C1CCN(C2CCC(NC(=O)c3ccc(-c4ccccc4F)o3)CC2)CC1 (stereo not given),3.69%,2.49%,1.85%
CC1Cc2ccccc2N1CC(=O)Nc1cc(C(F)(F)F)ccc1-n1cncn1 (stereo not given),1.94%,2.01%,-1.95%
Cc1cc(CNCCCCCNCc2ccc(Cl)cc2)ccc1O,1.35%,1.91%,2.91%
O=C(NCCN1CCC(c2ncc(-c3ccccc3)o2)CC1)c1ccc(NC(=O)c2ccc(Cl)cc2)cc1,0.84%,2.19%,1.19%
Cc1cc(O)c(CN2CCN(Cc3cccs3)CC2)cc1C(C)C,-0.44%,0.02%,2.94%
O=C(Nc1cccc(-c2cccc(-c3nc4cc(C(F)(F)F)ccc4[nH]3)c2)c1)c1cccnc1,0.56%,0.29%,-1.51%
CC(C)CNCc1ccc(-c2cccc(CNC3CCN(Cc4ccccc4)CC3)c2)cc1,3.21%,3.32%,5.23%
O=C(c1ccc(Cl)cc1)C1CCN(CCCOc2ccc3c(c2)CCNCC3)CC1,1.04%,4.76%,0.17%
